Experimental data from PubChem BioAssay AID376 (PDSP, 2006).
“And” between values parts separate entries of the source, which are not always exact repeats. Identical values can stand only once. Among all 2,000 compounds or so, about 250 (12%) were called active. No stated cut-off is given here; in the data, active means hERG blockade below about -20% or above about 20%; inactive means in between. For the sample, actives were picked, then their nearest neighbours and some compounds at random.

What follows are compounds tested against Voltage-gated inwardly rectifying potassium channel KCNH2 (Homo sapiens) (UniProt Q12809) (assay: modulators of KCNH2 ion channel function, cellular (AID 376;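 further: 0% = buffer alone and 100% = reference blocker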)). Settings: hERG-expressing cells, channel activity single-concentration screen; concentration not given here.
Chain of Voltage-gated inwardly rectifying potassium channel KCNH2 (Homo sapiens) (Q12809 whole entry, looked up): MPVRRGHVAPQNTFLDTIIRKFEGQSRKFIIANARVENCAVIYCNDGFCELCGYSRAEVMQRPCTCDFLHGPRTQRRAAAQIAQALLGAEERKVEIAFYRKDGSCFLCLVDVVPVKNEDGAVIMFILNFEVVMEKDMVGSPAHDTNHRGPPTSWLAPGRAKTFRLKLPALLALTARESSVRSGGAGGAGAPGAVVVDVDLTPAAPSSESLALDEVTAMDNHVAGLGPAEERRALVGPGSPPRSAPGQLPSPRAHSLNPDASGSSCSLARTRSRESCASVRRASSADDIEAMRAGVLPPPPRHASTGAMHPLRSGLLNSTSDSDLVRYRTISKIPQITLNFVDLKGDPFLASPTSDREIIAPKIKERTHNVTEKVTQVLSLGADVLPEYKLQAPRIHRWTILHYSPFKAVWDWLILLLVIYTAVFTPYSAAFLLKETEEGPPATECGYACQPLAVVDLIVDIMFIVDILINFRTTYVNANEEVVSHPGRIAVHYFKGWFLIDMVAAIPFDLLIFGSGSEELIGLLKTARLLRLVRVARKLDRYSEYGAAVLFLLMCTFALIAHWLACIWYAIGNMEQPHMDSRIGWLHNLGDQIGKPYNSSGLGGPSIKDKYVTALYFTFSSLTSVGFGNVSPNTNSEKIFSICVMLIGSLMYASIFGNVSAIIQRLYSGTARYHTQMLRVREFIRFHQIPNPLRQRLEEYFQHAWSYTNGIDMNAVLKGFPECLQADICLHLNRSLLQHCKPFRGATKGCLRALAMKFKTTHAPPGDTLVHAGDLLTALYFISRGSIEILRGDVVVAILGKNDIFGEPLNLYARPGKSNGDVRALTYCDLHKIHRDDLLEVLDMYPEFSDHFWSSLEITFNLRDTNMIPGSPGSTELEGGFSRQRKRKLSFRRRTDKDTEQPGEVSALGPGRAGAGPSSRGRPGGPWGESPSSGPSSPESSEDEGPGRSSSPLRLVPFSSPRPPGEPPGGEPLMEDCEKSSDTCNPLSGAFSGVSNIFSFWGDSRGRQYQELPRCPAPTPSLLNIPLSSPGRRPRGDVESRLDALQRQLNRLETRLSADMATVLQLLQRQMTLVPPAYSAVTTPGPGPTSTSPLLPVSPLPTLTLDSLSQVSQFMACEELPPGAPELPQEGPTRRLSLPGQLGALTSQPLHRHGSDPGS
With Nc1nc(N)c(-c2cccc(C(F)(F)F)c2)c(Cc2cccc(C(F)(F)F)c2)n1 the hERG blockade was 11% (inactive).
COc1ccc(N(CC(=O)O)N=O)cc1 was tested, and the hERG blockade was 1.49% (inactive).
In the case of CN(N=Cc1ccccc1O)c1ccc2ccccc2n1, the hERG blockade is reported as -0.991% (inactive).
For CC1(C)SC2C(NC(=O)C3(N)CCCCC3)C(=O)N2C1C(=O)O (stereo not drawn), the hERG blockade was -8.47% (inactive).
CCOC(=S)SCC(=O)O was tested, and the hERG blockade was 0.925% (inactive).
In the case of CC1=NN(C(=O)c2ccncc2)C(=O)C1N=Nc1ccc2ccccc2c1 (stereo not drawn), the hERG blockade is reported as 21.5% (active).
With c1ccc(CN2COc3c(ccc4c5c(ccc34)CN(Cc3ccccc3)CO5)C2)cc1 the hERG blockade was -6.83% (inactive).
In the case of S=C(S)NCCCn1ccnc1, the hERG blockade is reported as -3.79% (inactive).
Cn1cnc([N+](=O)[O-])c1SCC(=O)O was tested, and the hERG blockade was 2.91% (inactive).
CC(CN(C)C)C(=O)c1ccccc1C(=O)O (stereo not drawn) was tested, and the hERG blockade was 0.354% (inactive).
For O=[N+]([O-])c1ccc2c(c1)c(S(=O)(=O)O)cc1nonc12, the hERG blockade was -6.88% (inactive).
For N=C(N)SC(c1ccccc1)c1ccccc1, the hERG blockade was 22.5% (active).
For O=Nc1c(O)[nH]c2ccccc12.O=Nc1c(O)[nH]c2ccccc12.[Cu], the hERG blockade was 0.0535% (inactive).
For CN(C)CCCn1c2ccccc2c2cnccc21, the hERG blockade was 90.4% (active).
In the case of O=C(O)c1ccc(C(=O)O)c(C(=O)O)c1.[NH-]C1CCCCC1[NH-].[Pt+2], the hERG blockade is reported as 23.7% (active).
In the case of Cc1ccnc(NS(=O)(=O)c2ccc(N=[N+]=[N-])cc2)n1, the hERG blockade is reported as 8.12% (inactive).
With O=C(O)c1ccncc1.O=C(O)c1ccncc1.[Cl][Pt]([Cl])([Cl])[Cl] the hERG blockade was 16.7% (inactive).
For COc1cc2c(cc1OC)C(CCN)=NCC2, the hERG blockade was 26.9% (active).
In the case of O=C1C2=C(Nc3cc([N+](=O)[O-])ccc3N2)OC1c1c[nH]c2ccc(COc3ccccc3)cc12 (stereo not drawn), the hERG blockade is reported as 4.4% (inactive).
For CC(=N[O-])C(C)=N[O-].CC(=N[O-])C(C)=N[O-].CC(=N[O-])C(C)=N[O-].CC(=N[O-])C(C)=N[O-].[Cu].[Cu], the hERG blockade was 17.9% (inactive).
CN(C)CCCN1c2ccc3ccccc3c2Sc2cccc(Cl)c21 was tested, and the hERG blockade was 30.4% (active).
With Clc1ccc2c(NCCNC3CCCCC3)ccnc2c1 the hERG blockade was 63.2% (active).
Ic1ccc2c(c1)N(c1ccccc1)c1cc(Nc3ccc4nc5ccc(I)cc5[n+](-c5ccccc5)c4c3)ccc1N2 was tested, and the hERG blockade was 30.3% (active).
For O=C(O)c1ccc([N+](=O)[O-])c(P(=O)(O)O)c1, the hERG blockade was -6.85% (inactive).
In the case of O=C(O)C(Cc1c[nH]c2ccccc12)C(=O)NO (stereo not drawn), the hERG blockade is reported as -0.439% (inactive).
For CC1=CC(C)(C)Nc2ccc(CSc3ccccc3)cc21, the hERG blockade was 0.516% (inactive).
For NC(N)=NC(N)=Nc1c(F)c(F)c(F)c(F)c1F, the hERG blockade was -23.3% (active).
Nc1nc(-c2ccc3ccccc3c2)cc(-c2cc(-c3ccc4ccccc4c3)nc(N)n2)n1 was tested, and the hERG blockade was 2.73% (inactive).
For N=C(N)SCCc1ccccn1, the hERG blockade was -2.29% (inactive) and 1.24% (inactive).
With Cc1cccc(Cl)c1NCC(O)CN1CCN(C)CC1 (stereo not drawn) the hERG blockade was -2.1% (inactive).
With O=C(O)CCNc1ncnc2nc[nH]c12 the hERG blockade was 14% (inactive).
With Nc1nc(N)c(CCCCc2ccccc2)c(N)n1 the hERG blockade was 26.6% (active).
In the case of CC(NC(=O)c1ccccc1)(C(=O)O)C(=O)O, the hERG blockade is reported as -6.84% (inactive).
CC12CCC3c4ccc(OCC(=O)O)cc4CCC3C1CCC2=O (stereo not drawn) was tested, and the hERG blockade was -7.52% (inactive).
In the case of O=[N+]([O-])c1ccc(NN=C2c3ccccc3Cc3ccccc32)c([N+](=O)[O-])c1, the hERG blockade is reported as 8.87% (inactive).
In the case of O=C(O)CSCCc1ccccc1, the hERG blockade is reported as 5.62% (inactive).
With CC(C)CC(N)C(=O)O (stereo not drawn) the hERG blockade was 6.02% (inactive).
For COc1ccc(NCc2c(O)ccc3ccccc23)cc1, the hERG blockade was -7.42% (inactive).
O=C(O)C1C2C=CC(O2)C1C(=O)Nc1ncccn1 (stereo not drawn) was tested, and the hERG blockade was -6.76% (inactive).
With Cc1nc([N+](=O)[O-])cn1-c1nc2ccccn2c1[N+](=O)[O-] the hERG blockade was -4.23% (inactive).
Cc1ccc(S(=O)(=O)Nc2ccccc2C=O)cc1 was tested, and the hERG blockade was 5.12% (inactive).
For O=S(=O)(c1cnccc1N1CCN(CCO)CC1)N1CCCC1, the hERG blockade was -8.49% (inactive).
For NC(Cc1ccccc1)C(=O)O (stereo not drawn), the hERG blockade was 16.4% (inactive).
With O=C(O)CCC(=O)Nc1ccc2ccccc2c1 the hERG blockade was 10% (inactive).
For NC(=S)SCCC(=O)O, the hERG blockade was 0.17% (inactive).
With O=C(O)c1ccc(C(=O)c2ccccc2)c(C(=O)O)c1 the hERG blockade was 1.04% (inactive).
NS(=O)(=O)c1ccc(NC(=O)Nc2cccc3ccccc23)cc1 was tested, and the hERG blockade was 0.23% (inactive).
CC1CCCC2(CC[N+](C)(CCC[N+](C)(C)C)CC2)C1 (stereo not drawn) was tested, and the hERG blockade was 17.8% (inactive).
With Cc1ccc(S(=O)(=O)NC(CN)C(=O)O)cc1 (stereo not drawn) the hERG blockade was 4.41% (inactive).
In the case of CSc1nnnc2ccccc12, the hERG blockade is reported as 8.81% (inactive).
With NC(CCc1ccccc1)(C(=O)O)c1ccccc1 (stereo not drawn) the hERG blockade was -9.5% (inactive).
In the case of O=C(O)Cc1cccc2c(=O)cc(-c3ccccc3)oc12, the hERG blockade is reported as -7.46% (inactive).
For O=C1c2ccccc2C(=O)N1CCCSc1ccccc1, the hERG blockade was 23.2% (active).
For COc1cc2c3cc1Oc1cc(ccc1O)CC1c4c(cc(OC)c(O)c4Oc4ccc(cc4)CC3[N+](C)(C)CC2)CC[N+]1(C)C (stereo not drawn), the hERG blockade was 11.2% (inactive).
With Clc1ccc2c(NCCNc3ccnc4cc(Cl)ccc34)ccnc2c1 the hERG blockade was 0.444% (inactive).
CC(C)CCNc1ncnc2[nH]ncc12 was tested, and the hERG blockade was 0.816% (inactive).
With CN(N=O)c1ccc(C=Cc2ccnc3ccccc23)cc1 the hERG blockade was 18.7% (inactive).
With NCC1OC(n2cnc3c(N)ncnc32)CC1O (stereo not drawn) the hERG blockade was -23.5% (active).
With O=C(O)Cc1[nH]cnc1C(=O)O the hERG blockade was -3.29% (inactive).
In the case of Cc1cc(Cl)ccc1Nc1sc(C(=O)c2cc3cc(Cl)ccc3o2)c(N)c1C#N, the hERG blockade is reported as 24% (active).
In the case of O=C(O)CCc1ccc(-c2ccccc2)[nH]1, the hERG blockade is reported as -28.1% (active).
Cn1ncc2c(Cl)ncnc21 was tested, and the hERG blockade was 12.1% (inactive).
In the case of OCCSCc1ccccc1, the hERG blockade is reported as -16.1% (inactive).
